In general, inhibition refers to the relative decrease from the control value, in per cent.

For assay [1], the target named is Sphingosine kinase 1 (Homo sapiens) (UniProt Q9NYA1). Particulars: at 1 µM.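 Further: mean SPHK1 inhibition value reported from the GSK PKIS kinase panel screen.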
The target of assay [2] is T1, Sphingosine kinase 2 (Homo sapiens) (UniProt Q9NRA0).
T1 sequence (whole entry): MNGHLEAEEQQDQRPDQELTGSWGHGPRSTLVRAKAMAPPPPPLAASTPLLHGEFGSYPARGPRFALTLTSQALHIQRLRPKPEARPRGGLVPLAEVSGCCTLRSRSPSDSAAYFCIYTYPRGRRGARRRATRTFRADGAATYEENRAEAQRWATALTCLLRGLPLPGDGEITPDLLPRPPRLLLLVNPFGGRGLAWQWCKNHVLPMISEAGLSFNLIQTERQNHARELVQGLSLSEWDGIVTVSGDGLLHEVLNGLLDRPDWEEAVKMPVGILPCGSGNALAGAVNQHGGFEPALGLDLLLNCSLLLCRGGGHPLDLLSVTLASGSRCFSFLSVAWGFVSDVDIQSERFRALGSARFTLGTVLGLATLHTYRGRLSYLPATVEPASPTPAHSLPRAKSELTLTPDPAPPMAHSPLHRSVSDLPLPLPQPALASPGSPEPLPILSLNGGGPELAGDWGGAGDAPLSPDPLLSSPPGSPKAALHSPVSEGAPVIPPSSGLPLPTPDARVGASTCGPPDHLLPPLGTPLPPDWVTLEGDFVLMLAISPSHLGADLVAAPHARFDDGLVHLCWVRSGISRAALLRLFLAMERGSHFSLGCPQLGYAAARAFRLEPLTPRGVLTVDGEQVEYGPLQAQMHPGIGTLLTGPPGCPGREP
To be noted: at 0.1 µM.

Assay [3] has as its target T1, Sphingosine kinase 2 (Homo sapiens). To be noted: at 1 µM.
The target in assay [4] is Casein kinase II subunit alpha (Homo sapiens) (UniProt P68400). Particulars: at 0.1 µM.
Assay [5] shares this target. Particulars: at 1 µM.
Assay [6] addresses T2, Inhibitor of nuclear factor kappa-B kinase subunit alpha (Homo sapiens) (UniProt O15111).
T2 sequence (whole entry): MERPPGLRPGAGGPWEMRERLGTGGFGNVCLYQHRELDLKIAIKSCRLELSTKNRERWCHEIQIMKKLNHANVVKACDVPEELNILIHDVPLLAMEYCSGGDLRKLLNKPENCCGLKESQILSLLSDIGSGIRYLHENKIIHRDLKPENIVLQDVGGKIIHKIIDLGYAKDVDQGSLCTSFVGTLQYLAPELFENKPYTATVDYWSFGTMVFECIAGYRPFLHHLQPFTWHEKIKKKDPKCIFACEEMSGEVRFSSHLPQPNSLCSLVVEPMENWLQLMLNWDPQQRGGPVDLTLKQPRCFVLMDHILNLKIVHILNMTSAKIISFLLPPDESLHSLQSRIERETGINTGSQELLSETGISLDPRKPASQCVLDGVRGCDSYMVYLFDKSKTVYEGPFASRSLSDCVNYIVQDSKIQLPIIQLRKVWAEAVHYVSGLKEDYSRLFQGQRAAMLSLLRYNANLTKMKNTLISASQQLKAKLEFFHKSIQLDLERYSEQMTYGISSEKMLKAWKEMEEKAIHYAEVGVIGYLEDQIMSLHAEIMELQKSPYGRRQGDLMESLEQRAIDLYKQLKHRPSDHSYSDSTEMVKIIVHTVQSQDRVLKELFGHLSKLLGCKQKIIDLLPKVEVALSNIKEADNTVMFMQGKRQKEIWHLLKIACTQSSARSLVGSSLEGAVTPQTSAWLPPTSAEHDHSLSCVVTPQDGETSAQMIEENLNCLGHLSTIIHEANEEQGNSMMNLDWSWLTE
To be noted: at 0.1 µM.

In assay [7] the target is T2, Inhibitor of nuclear factor kappa-B kinase subunit alpha (Homo sapiens). Particulars: at 1 µM.
The target in assay [8] is T3, Inhibitor of nuclear factor kappa-B kinase subunit beta (Homo sapiens) (UniProt O14920).
T3 sequence (whole entry): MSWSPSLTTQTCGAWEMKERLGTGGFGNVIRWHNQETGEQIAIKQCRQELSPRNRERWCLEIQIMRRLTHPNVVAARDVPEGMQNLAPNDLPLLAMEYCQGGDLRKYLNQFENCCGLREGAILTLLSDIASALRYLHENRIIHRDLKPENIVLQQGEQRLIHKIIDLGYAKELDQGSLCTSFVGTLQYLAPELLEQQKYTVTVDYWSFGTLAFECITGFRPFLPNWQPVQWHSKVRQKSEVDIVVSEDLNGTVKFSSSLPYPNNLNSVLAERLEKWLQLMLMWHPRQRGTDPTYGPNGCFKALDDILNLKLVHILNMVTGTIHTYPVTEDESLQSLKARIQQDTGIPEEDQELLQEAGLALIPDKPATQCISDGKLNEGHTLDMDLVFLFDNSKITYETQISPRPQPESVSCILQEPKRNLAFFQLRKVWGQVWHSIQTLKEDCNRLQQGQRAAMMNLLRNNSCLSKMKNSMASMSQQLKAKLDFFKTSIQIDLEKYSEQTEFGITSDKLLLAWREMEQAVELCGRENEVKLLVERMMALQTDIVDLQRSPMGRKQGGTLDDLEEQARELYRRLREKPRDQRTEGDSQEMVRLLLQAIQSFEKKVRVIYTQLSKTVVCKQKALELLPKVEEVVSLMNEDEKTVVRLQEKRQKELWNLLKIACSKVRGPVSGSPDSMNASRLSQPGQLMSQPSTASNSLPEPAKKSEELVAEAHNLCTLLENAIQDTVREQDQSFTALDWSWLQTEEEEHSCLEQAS
To be noted: at 0.1 µM.

The target in assay [9] is T3, Inhibitor of nuclear factor kappa-B kinase subunit beta (Homo sapiens). Particulars: at 1 µM.
The target of assay [10] is T4, Inhibitor of nuclear factor kappa-B kinase subunit epsilon (Homo sapiens) (UniProt Q14164).
T4 sequence (whole entry): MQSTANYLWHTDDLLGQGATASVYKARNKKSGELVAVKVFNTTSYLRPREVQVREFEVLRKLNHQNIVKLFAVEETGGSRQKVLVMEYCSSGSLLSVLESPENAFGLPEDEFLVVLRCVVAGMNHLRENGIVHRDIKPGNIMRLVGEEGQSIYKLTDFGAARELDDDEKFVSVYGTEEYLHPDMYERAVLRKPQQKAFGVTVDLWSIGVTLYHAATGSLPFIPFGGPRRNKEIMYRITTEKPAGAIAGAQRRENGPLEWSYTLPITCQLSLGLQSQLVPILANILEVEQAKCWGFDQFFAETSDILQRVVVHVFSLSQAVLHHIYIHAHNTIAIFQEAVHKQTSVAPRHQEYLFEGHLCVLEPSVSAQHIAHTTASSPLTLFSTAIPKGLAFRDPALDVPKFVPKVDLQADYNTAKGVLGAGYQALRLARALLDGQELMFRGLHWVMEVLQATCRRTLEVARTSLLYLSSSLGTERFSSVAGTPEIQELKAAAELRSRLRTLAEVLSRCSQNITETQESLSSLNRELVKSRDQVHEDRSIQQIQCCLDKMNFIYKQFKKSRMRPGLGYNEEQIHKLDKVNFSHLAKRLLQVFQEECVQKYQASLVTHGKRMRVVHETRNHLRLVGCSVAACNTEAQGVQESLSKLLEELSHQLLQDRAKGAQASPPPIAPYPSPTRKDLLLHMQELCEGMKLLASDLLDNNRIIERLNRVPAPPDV
To be noted: at 0.1 µM.

Assay [11] addresses T4, Inhibitor of nuclear factor kappa-B kinase subunit epsilon (Homo sapiens). To be noted: at 1 µM.
The target in assay [12] is T5, Serine/threonine-protein kinase Nek1 (Homo sapiens) (UniProt Q96PY6).
T5 sequence (whole entry): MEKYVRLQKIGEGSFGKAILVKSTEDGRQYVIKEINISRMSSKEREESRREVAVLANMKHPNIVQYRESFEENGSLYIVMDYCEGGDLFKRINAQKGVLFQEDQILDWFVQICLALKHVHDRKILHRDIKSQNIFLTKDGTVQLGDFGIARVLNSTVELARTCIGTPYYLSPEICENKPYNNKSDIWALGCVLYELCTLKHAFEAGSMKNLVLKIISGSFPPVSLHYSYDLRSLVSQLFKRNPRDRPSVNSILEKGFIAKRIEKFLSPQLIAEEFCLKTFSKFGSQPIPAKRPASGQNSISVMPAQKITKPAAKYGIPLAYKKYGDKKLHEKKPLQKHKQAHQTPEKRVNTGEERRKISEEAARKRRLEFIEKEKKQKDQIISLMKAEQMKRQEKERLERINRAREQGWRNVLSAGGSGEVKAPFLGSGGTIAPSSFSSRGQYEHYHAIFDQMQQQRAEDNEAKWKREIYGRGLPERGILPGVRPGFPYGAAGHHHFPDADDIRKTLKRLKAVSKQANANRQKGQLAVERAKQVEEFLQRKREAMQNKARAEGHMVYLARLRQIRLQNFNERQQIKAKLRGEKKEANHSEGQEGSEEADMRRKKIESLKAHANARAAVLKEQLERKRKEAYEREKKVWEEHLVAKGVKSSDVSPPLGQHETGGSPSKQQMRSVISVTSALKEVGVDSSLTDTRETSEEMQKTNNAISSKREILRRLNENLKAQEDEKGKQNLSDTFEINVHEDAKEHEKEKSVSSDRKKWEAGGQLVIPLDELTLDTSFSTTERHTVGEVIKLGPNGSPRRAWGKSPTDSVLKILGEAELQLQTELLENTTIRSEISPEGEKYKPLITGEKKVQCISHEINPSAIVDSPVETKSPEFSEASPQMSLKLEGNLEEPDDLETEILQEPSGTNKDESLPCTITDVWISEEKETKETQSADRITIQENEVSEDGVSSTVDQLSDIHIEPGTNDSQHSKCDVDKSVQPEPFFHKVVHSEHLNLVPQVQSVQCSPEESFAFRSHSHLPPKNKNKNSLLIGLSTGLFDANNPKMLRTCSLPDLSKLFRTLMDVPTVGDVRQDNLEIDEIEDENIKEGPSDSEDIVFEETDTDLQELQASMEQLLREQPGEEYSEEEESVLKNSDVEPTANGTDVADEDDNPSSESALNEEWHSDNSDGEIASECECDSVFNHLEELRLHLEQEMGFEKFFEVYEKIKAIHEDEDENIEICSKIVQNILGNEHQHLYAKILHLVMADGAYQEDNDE
To be noted: at 0.1 µM.

In assay [13] the target is T5, Serine/threonine-protein kinase Nek1 (Homo sapiens). Particulars: at 1 µM.
The target in assay [14] is T6, Serine/threonine-protein kinase Nek2 (Homo sapiens) (UniProt P51955).
T6 sequence (whole entry): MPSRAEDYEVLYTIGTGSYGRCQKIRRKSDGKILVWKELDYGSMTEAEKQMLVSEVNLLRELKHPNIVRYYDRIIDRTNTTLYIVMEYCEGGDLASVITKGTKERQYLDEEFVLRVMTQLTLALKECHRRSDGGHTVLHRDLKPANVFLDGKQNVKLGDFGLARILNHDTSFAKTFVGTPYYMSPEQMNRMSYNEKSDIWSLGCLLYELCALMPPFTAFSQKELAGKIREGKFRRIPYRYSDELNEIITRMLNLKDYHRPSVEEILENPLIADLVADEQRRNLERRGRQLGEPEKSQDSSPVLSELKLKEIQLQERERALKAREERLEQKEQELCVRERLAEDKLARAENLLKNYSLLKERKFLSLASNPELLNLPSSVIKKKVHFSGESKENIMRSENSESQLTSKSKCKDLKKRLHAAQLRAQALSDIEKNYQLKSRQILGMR
Particulars: at 0.1 µM.

Assay [15] deals with T6, Serine/threonine-protein kinase Nek2 (Homo sapiens). To be noted: at 1 µM.
The target of assay [16] is Serine/threonine-protein kinase Nek6 (Homo sapiens) (UniProt Q9HC98). Particulars: at 0.1 µM.
Assay [17] has the same target. To be noted: at 1 µM.
Assay [18] has as its target Serine/threonine-protein kinase Nek7 (Homo sapiens) (UniProt Q8TDX7). Particulars: at 0.1 µM.
Assay [19] shares this target. Particulars: at 1 µM.
Assay [20] deals with T7, Serine/threonine-protein kinase Nek9 (Homo sapiens) (UniProt Q8TD19).
T7 sequence (whole entry): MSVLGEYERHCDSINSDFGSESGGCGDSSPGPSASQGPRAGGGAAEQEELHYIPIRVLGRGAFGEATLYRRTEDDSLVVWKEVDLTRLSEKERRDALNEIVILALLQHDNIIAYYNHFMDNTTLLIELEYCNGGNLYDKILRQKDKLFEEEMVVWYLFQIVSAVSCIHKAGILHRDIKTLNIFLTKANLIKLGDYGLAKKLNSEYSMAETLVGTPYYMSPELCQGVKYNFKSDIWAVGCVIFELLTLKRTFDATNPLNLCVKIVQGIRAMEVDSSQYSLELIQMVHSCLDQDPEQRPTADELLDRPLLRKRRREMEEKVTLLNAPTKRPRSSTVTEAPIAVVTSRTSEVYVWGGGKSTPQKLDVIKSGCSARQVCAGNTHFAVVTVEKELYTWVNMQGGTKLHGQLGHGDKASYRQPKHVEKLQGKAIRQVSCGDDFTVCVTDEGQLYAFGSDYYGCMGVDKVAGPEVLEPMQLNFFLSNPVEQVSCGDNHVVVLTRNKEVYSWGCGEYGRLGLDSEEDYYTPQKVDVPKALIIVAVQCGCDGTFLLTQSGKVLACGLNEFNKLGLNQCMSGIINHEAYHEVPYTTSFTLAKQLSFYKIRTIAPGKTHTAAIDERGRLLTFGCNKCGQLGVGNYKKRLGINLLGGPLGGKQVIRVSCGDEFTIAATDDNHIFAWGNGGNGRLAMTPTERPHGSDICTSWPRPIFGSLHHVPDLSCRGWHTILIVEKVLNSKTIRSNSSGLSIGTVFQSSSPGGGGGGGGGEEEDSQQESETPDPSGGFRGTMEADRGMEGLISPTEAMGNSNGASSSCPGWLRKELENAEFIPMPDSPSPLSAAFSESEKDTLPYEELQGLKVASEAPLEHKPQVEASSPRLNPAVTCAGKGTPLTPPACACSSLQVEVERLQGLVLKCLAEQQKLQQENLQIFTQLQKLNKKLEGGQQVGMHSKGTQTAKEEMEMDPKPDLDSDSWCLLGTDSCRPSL
To be noted: at 0.1 µM.

Structures are written as SMILES.

Chain of Serine/threonine-protein kinase Nek6 (Homo sapiens) (Q9HC98 whole entry): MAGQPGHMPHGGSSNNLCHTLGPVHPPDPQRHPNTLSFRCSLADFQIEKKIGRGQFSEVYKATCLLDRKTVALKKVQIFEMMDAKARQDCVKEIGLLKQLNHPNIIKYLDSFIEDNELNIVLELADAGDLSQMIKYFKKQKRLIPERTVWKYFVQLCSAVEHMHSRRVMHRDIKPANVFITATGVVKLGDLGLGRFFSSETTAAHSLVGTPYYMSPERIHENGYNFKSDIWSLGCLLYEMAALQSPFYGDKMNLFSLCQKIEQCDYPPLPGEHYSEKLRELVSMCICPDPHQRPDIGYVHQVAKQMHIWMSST
Chain of Casein kinase II subunit alpha (Homo sapiens) (P68400 whole entry, looked up): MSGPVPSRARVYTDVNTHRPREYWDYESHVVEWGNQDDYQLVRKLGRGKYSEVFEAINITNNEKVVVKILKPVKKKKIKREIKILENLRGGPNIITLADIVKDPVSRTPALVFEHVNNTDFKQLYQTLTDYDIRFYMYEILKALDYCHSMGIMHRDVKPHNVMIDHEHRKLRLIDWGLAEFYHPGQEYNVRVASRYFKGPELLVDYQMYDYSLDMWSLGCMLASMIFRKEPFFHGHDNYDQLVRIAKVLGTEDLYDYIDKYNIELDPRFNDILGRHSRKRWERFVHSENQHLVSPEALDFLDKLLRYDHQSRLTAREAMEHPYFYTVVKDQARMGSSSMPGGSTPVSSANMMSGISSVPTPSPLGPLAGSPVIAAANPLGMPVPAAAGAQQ
Chain of Serine/threonine-protein kinase Nek7 (Homo sapiens) (Q8TDX7 whole entry, looked up): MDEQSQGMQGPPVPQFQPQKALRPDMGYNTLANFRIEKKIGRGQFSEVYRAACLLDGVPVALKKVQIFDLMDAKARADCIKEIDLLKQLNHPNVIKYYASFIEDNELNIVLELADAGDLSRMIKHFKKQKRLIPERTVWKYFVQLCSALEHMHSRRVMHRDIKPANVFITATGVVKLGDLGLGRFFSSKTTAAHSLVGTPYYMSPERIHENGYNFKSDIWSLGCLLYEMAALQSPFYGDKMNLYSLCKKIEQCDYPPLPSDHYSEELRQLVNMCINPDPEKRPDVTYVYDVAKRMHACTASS
Chain of Sphingosine kinase 1 (Homo sapiens) (Q9NYA1 whole entry): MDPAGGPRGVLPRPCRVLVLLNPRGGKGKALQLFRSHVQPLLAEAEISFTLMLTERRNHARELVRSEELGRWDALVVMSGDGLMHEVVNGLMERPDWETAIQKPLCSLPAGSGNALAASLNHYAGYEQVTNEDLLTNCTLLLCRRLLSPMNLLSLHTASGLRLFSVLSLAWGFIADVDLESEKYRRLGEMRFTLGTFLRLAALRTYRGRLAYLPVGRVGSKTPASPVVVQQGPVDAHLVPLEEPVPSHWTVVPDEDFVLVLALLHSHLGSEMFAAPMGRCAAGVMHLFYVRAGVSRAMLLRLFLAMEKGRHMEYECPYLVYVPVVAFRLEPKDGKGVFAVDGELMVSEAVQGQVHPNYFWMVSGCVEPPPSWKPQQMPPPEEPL

For `CN1CCC(n2cnc(-c3ccc(F)cc3)c2-c2ccnc(N)n2)CC1`, the inhibition in assay [1] is -3.49%; in assay [2] it was 0%; in assay [3], -1.67%; in assay [4] it was 8.38%; in [5], 42.7%; in assay [6], 1.97%. In addition, the inhibition is 6.98% in [7]; 4.41% in [8]; 4.02% in assay [9]; 3.07% in [10]; 7.06% in assay [11]; -0.73% in assay [12]. Also, the inhibition in [13] came out at 0.96%; in assay [14], 2.43%; in assay [15] it was 2.64%; in assay [16] it was 2.5%; in [17], 2.17%; in assay [18], 3.21%. For the same compound, the inhibition in [19] is 3.4%; in assay [20] it was 7.9%.

For the origin of these results see ChEMBL document CHEMBL1961873, “Compounds: GSK PKIS; Assays: Nanosyn kinase panel” (2012).
